Measurements published in PubChem BioAssay (NCATS).
Inconclusive results are not listed. Unmarked numbers belong to inactive results. The source made the active and inactive calls. Calls come from the whole dose curve; as a rule, active = well fitted cell-killing curve with a large enough effect; inconclusive = small, poorly fitted or top-dose-only effect; inactive = no such curve, though single readings can be large or run the other way.

Assay: qHTS of pediatric cancer cell lines to identify multiple opportunities for drug repurposing: Confirmatory screen for DAOY cells (AID 1347114); note: nearly all actives have a fitted effect of over 65% in size
Conditions: DAOY medulloblastoma cells viability, cytotoxicity qHTS; series mostly up to 45.9 µM; activity change, negative = cytotoxic: at the top concentration
Excerpt: Drug repurposing or repositioning has been offered as a strategy for drug development in oncology programs. This approach has special potential for childhood cancers and other rare or orphan diseases, where the expected return on new drug development has been a disincentive to pharmaceuticals.
In this project we exploit the poly-pharmacology of drugs to discover new indications via phenotypic screening of a panel of 19 well-characterized cell lines derived from solid tumors seen in children and adolescents. The goal is to identify approved drugs with previously unrecognized anticancer properties that has the potential to reveal new mechanisms and biological processes involved in carcinogenesis or drug resistance. We employed a titration-based paradigm (quantitative high-throughput screening or qHTS), where all compounds were tested at multiple concentrations for their effect on cell viability. Concentration-response curves (CRCs) were derived directly from the primary screen, and both potency and efficacy values were used to identify compounds with robust bioactivity profiles. We screened the NIH Chemical Genomics Center (NCGC) Pharmaceutical Collection (NPC) and Mechanism Interrogation Plate (MIPE) small molecule collections of approved and investigational compounds against these cell lines; and measured metabolically active cells after 48 hours of compound treatment as a proxy for cell viability.
Assay Submitter: Nathalia J. Martinez, National Center for Advancing Translational Sciences, National Institutes of Health, Rockville, MD, USA; email: natalia.martinez@nih.gov
[1] Shen, M et al. Quantitative high-throughput phenotypic screening of pediatric cancer cell lines identifies multiple opportunities for drug repurposing. Oncotarget 2017 Dec 19;9(4):4758-4772. PMID 29435139.
The cells were obtained from University of North Carolina (UNC), Pediatric Preclinical Testing Program (PPT), and Coriell Institute (CI).
qHTS cell viability assay:
Cells were assayed in growth media at a density of 500-1,000 cells/well. Five microliters of cells were dispensed into 1,536-well, white, solid-bottom, TC-treated plates (Greiner Bio One) using a multidrop dispenser and incubated at 37 degrees C, 5% CO2, under a humidified atmosphere for 5 hours. Twenty-three nanoliters of compounds and controls (neutral control DMSO or positive control bortezomib at final concentration of 2.3 µM) were subsequently transferred by Kalypsys pintool. For primary screens, the MIPE collection was tested at 11-point dilutions (final concentrations range from 0.78 nM to 46 µM) and the NPC collection at 8-point dilutions (final concentrations range from 0.59 nM to 46 µM). Compounds tested in follow-up screens were assayed at 11-point dilutions. Cells were incubated for 48 hours, followed by addition of 3 uL of CellTiter-Glo (Promega). After a 15 min incubation at room temperature, samples were analyzed for luminescence intensity using a ViewLux High-throughput CCD imager equipped with clear filters.
% is set by controls: 0 for no effect and ±100 for the full control effect; potency is the fitted concentration of half-maximal effect.

Row | Compound | Potency | activity change, negative = cytotoxic
1 | CC(C)c1nn(-c2c(Cl)cccc2Cl)c2nc(Cc3ccc(OCCO)cc3)[nH]c(=O)c12 | 0.208 µM (active) | 
2 | CN(c1ncccc1CNc1nc(Nc2ccc3c(c2)CC(=O)N3)ncc1C(F)(F)F)S(C)(=O)=O | 6.57 µM (active) | 
3 | CC1(C)CCC(c2ccc(Cl)cc2)=C(CN2CCN(c3ccc(C(=O)NS(=O)(=O)c4ccc(N[C@H](CCN5CCOCC5)CSc5ccccc5)c(S(=O)(=O)C(F)(F)F)c4)cc3)CC2)C1 | 9.27 µM (active) | 
4 | Cc1cc(Nc2cc(N3CCN(C)CC3)nc(Sc3ccc(NC(=O)C4CC4)cc3)n2)n[nH]1 | 5.22 µM (active) | 
5 | C#Cc1cccc(Nc2ncnc3cc(OC)c(OCCCCCCC(=O)NO)cc23)c1 | 2.14 µM (active) | 
6 | Cc1ccc(C(=O)Nc2cccc(C(F)(F)F)c2)cc1-c1ccc2nc(NCCN3CCOCC3)ncc2c1 | 20.8 µM (active) | 
7 | CC(C)(C)c1cnc(CSc2cnc(NC(=O)C3CCNCC3)s2)o1 | 1.17 µM (active) | 
8 | CNC(=O)c1nn(C)c2c1C(C)(C)Cc1cnc(Nc3ccc(N4CCN(C)CC4)cc3)nc1-2 | 9.27 µM (active) | 
9 | COc1cc(Nc2ncc(F)c(Nc3ccc4c(n3)N(COP(=O)(O)O)C(=O)C(C)(C)O4)n2)cc(OC)c1OC | 3.69 µM (active) | 
10 | CC(C)C[C@H](NC(=O)CNC(=O)c1cc(Cl)ccc1Cl)B(O)O | 0.185 µM (active) | 
11 | COCCn1c2c([n+](Cc3cnccn3)c1C)C(=O)c1ccccc1C2=O | 0.0414 µM (active) | 
12 | COc1c(OCCCN2CCOCC2)ccc2c3n(c(=NC(=O)c4cnc(N)nc4)nc12)CCN3 |  | -46.1% [at 29.5 µM]
13 | COc1cc2c(Oc3ccc(NC(=O)C4(C(=O)Nc5ccc(F)cc5)CC4)cc3F)ccnc2cc1OCCCN1CCOCC1 | 11.7 µM (active) | 
14 | CCS(=O)(=O)c1cccc(-c2cc(C(=O)NC3CCN(C)CC3)c(C)c3[nH]c4ncc(C)cc4c23)c1 | 16.5 µM (active) | 
15 | Cc1nc2cnc3ccc(C#Cc4cccnc4)cc3c2n1-c1ccc(C(C)(C)C#N)cc1 | 13.5 µM (active) | 
16 | COC(=O)[C@]12CCC(C)(C)C[C@@H]1[C@@H]1C(=O)C=C3[C@@]4(C)C=C(C#N)C(=O)C(C)(C)[C@@H]4CC[C@@]3(C)[C@]1(C)CC2 | 2.33 µM (active) | 
17 | O=c1[nH]nc(Sc2ncc([N+](=O)[O-])s2)n1-c1ccc2c(c1)OCCO2 | 23.3 µM (active) | 
18 | CC1(C)O[C@@H]2C[C@@H]3[C@H]4C[C@@H](F)C5=CC(=O)C=C[C@]5(C)[C@@]4(F)[C@@H](O)C[C@]3(C)[C@]2(C(=O)CO)O1 | 0.737 µM (active) | 
19 | CN1CCN(c2cc(C(=O)Nc3ccc4c(c3)-c3c(c(C(N)=O)nn3-c3ccc(F)cc3)CC4)c(Cl)cn2)CC1 | 23.3 µM (active) | 
20 | Cc1[nH]nc2ccc(-c3cncc(OC[C@@H](N)Cc4ccccc4)c3)cc12 | 4.27 µM (active) | 

Row | Compound | Potency | activity change, negative = cytotoxic
21 | CC=CC1=C(C(=O)O)N2C(=O)[C@H](NC(=O)[C@H](N)c3ccc(O)cc3)[C@@H]2SC1 |  | -0.772%
22 | C=CCn1c(=O)c2cnc(Nc3ccc(N4CCN(C)CC4)cc3)nc2n1-c1cccc(C(C)(C)O)n1 | 1.85 µM (active) | 
23 | CC(C)(C)c1cc(NC(=O)Nc2ccc(-c3cn4c(n3)sc3cc(OCCN5CCOCC5)ccc34)cc2)no1 | 20.8 µM (active) | 
24 | Cc1cnc(-c2cnc(NCCNc3ccc(C#N)cn3)nc2-c2ccc(Cl)cc2Cl)[nH]1 | 16.5 µM (active) | 
25 | Nc1ccccc1NC(=O)c1ccc(CNc2nccc(-c3cccnc3)n2)cc1 | 2.93 µM (active) | 
26 | CCCCc1nc2cc(C=CC(=O)NO)ccc2n1CCN(CC)CC | 2.33 µM (active) | 
27 | Cc1ccc(C(N)=O)cc1Nc1nccc(-c2cn(C(C)C)c3cnccc23)n1 | 13.5 µM (active) | 
28 | COc1cccc(Nc2c(C(N)=O)cnc3c(C)cc(S(=O)(=O)c4cccc(C(=O)N(C)C)c4)cc23)c1 |  | -2.81% [at 29.5 µM]
29 | Cc1ccc2nc(NC(=O)CSc3nc4c(c(=O)n3-c3ccccc3)SCC4)sc2c1 | 7.37 µM (active) | 
30 | COc1cccc2nc(-c3cccs3)nc(NN3C(=O)C=C(C)C3=O)c12 | 5.22 µM (active) | 
31 | CN(C)CCCN=c1c2ccccc2n(C)c2[nH]c(=O)n(C)c(=O)c12 |  | 14.9%
32 | CC(C)c1cnn2c(NCc3ccccc3)cc(N[C@@H](CO)[C@H](O)CO)nc12 | 0.827 µM (active) | 
33 | CN1CC[C@@H](c2c(O)cc(O)c3c(=O)cc(-c4ccccc4Cl)oc23)[C@@H](O)C1 | 0.465 µM (active) | 
34 | CC(C)(C)c1cc(C(C)(C)C)c(NC(=O)c2c[nH]c3ccccc3c2=O)cc1O | 18.5 µM (active) | 
35 | CN(C)Cc1c(C(=O)NCCOc2ccc(C(=O)NO)cc2)oc2ccccc12 | 2.61 µM (active) | 
36 | CN(C)CC(C)(C)CNc1nn2c(-c3ccccc3)nnc2cc1C1CCC1 |  | 7.88%
37 | Cc1nc(Nc2n[nH]c3c2CN(C(=O)N[C@H](CN(C)C)c2ccccc2)C3(C)C)c2sccc2n1 |  | -9.7%
38 | C[C@@]12O[C@@H](C[C@]1(O)CO)n1c3ccccc3c3c4c(c5c6ccccc6n2c5c31)CNC4=O | 9.27 µM (active) | 
39 | O=C(Cc1ccc(-c2ccc(OCCN3CCOCC3)cc2)cn1)NCc1ccccc1 | 0.117 µM (active) | 
40 | CC=C1NC(=O)[C@H]2CSSCCC=C[C@H](CC(=O)N[C@H](C(C)C)C(=O)N2)OC(=O)[C@H](C(C)C)NC1=O |  | -13.9%
